Data taken from PubChem BioAssay.

Experiment: binders of probe aFGF10 on microarray, primary screen, stem cell growth factor project, biochemical, small-molecule microarray, fluorescence 635/667 (AID 1071);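 also: score merges 667 nm spot intensity and signal to noise from triplicate slides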
Details: higher = more signal

Question: With `CCOC(=O)C[C@H]1[C@H](OC(=O)Cc2ccc3c(c2)OCO3)[C@@H](NC(=O)c2ccc3ccccc3c2)c2cc(OCCCO)ccc2N1C(=O)Cc1ccc(OC)cc1` as the compound, how does the composite z-score read?
Answer: 0.546

Question: For `O=C(NCc1ccccc1)c1ccc(Br)cc1[N+](=O)[O-]`, which composite z-score is on record?
Answer: 0.438

Question: With `CC(C)(C)OC(=O)CC[C@]1(C(=O)N2CCCCC2)N=C(c2ccc(OCCCO)cc2)O[C@H]1c1ccccc1` as the compound, how does the composite z-score read?
Answer: 1.07

Question: For `C=CCNC(=O)[C@@H]1[C@H]2C(=O)O[C@H](c3ccccc3)[C@H](c3ccccc3)N2[C@H](c2ccc(OCCO)cc2)[C@@]12C(=O)N(C(=O)OCCOC)c1ccc(C#CC3(O)CCCCCC3)cc12`, which composite z-score is on record?
Answer: 0.552

Question: For `CCCC=C(CCC)[C@@H](NS(=O)(=O)c1ccc(C(F)(F)F)cc1)c1ccc(-c2ccccc2)cc1`, which composite z-score is on record?
Answer: 0.309

Question: For `NC(=O)NCC#Cc1ccc2c(c1)[C@]1(C(=O)N2)[C@H](C(=O)N2CCCCCCC2)[C@H]2C(=O)O[C@H](c3ccccc3)[C@H](c3ccccc3)N2[C@@H]1c1ccccc1OCCO`, which composite z-score is on record?
Answer: 0.921

Question: For `C=C[C@H](OC)[C@@H](OC(=O)Nc1ccc(SC)cc1)c1ccc(O)c(F)c1`, which composite z-score is on record?
Answer: 0.2

Question: For `CO[C@H]1COC(=O)CC=C[C@H](C)COC(=O)[C@@H](OCc2ccccc2)C=C[C@@H]1C`, which composite z-score is on record?
Answer: -1.11

Question: For `CC(C)C[C@@H]1NC(=O)[C@H]2C[C@@H](C(=O)NCCCCCC[N+](C)(C)C)[C@@H](c3ccc(O)cc3)N2C1=O`, which composite z-score is on record?
Answer: -0.615

Question: With `CO[C@H]1COC(=O)[C@@H](C)NC(=O)CC=C[C@@H](C)[C@H](OC)COC(=O)CC=C[C@@H]1C` as the compound, how does the composite z-score read?
Answer: -0.895

Question: With `C=CC[C@@]12N=C(c3ccc(OCCCO)cc3)O[C@@H]1c1ccccc1CN(Cc1ccccc1)C2=O` as the compound, how does the composite z-score read?
Answer: 0.245

Question: With `COc1ccc([Si](C)(C)[C@@H]2[C@@H](CC(=O)N(CCO)Cc3ccccc3)O[C@]3(C(=O)N(Cc4cccc(N5CCC5=O)c4)c4ccccc43)[C@H]2C)cc1` as the compound, how does the composite z-score read?
Answer: 0.434

Question: With `CN(C)CCCC[C@@H]1NC(=O)[C@@H]2C[C@H](C(=O)O)[C@H](c3ccc(O)cc3)N2C1=O` as the compound, how does the composite z-score read?
Answer: 0.217

Question: For `CCOC(=O)C1=CCC(c2cccc3ccccc23)N(S(=O)(=O)c2ccc(C)cc2)C1` (stereo unspecified), which composite z-score is on record?
Answer: 0.323

Question: Which composite z-score does the source give for `CO[C@@H]1COC(=O)CC=C[C@@H](C)[C@H](OC)COC(=O)CC=C[C@H]1C` here?
Answer: -0.228

Question: With `C=C(COC)/C(=C/C[C@H](OC(C)=O)c1ccc(OCCO)cc1)c1cnc2ccccc2c1` as the compound, how does the composite z-score read?
Answer: 0.765

Question: For `CO[C@H]1O[C@H](CO)[C@@H](OC(=O)Nc2ccc(Oc3ccccc3)cc2)[C@H](OC(=O)Nc2ccccc2-c2ccccc2)[C@H]1OC(=O)Nc1ccccc1-c1ccccc1`, which composite z-score is on record?
Answer: 1.04

Question: Which composite z-score does the source give for `CCC1=C2CN(Cc3ccccc3Br)[C@@H]([C@@H](O)Cc3ccccc3)C2C=CCC1` (stereo partly specified) here?
Answer: 0.528

Question: Which composite z-score does the source give for `[N-]=[N+]=NCc1ccccc1C[C@@]1(C(=O)N2CCOCC2)N=C(c2ccc(OCCCO)cc2)O[C@@H]1c1ccccc1N=[N+]=[N-]` here?
Answer: 0.819

Question: For `C=CC(=O)O[C@@H](Cc1ccccc1)[C@H]1C2C=CCCC=C2CN1Cc1cccc(Cl)c1` (stereo partly specified), which composite z-score is on record?
Answer: -0.682

Question: For `NC(=O)[C@H]1[C@@H]2C(=O)O[C@@H](c3ccccc3)[C@@H](c3ccccc3)N2[C@@H](c2ccc(O)cc2)[C@]12C(=O)Nc1ccc(C#CCCO)cc12`, which composite z-score is on record?
Answer: -0.861

Question: With `NC(=O)NCC#Cc1ccc2c(c1)[C@]1(C(=O)N2)[C@H](C(N)=O)[C@H]2C(=O)O[C@H](c3ccccc3)[C@H](c3ccccc3)N2[C@@H]1c1ccccc1OCCO` as the compound, how does the composite z-score read?
Answer: 0.0467

Question: Which composite z-score does the source give for `C=CC[C@]1(C(N)=O)N=C(c2ccc(OCCCO)cc2)O[C@H]1c1ccccc1CN=[N+]=[N-]` here?
Answer: -0.333

Question: Which composite z-score does the source give for `C[N+](C)(C)CCCCNC(=O)[C@@H]1C[C@@H]2C(=O)N3CCC[C@H]3C(=O)N2[C@@H]1c1cccc(OCCO)c1` here?
Answer: 0.712

Question: For `O=C1O[C@H](c2ccccc2)[C@H](c2ccccc2)N2[C@H]1[C@@H](C(=O)Nc1nc3ccccc3s1)[C@]1(C(=O)Nc3ccc(C#CC4(O)CCCCCC4)cc31)[C@H]2c1ccc(O)cc1`, which composite z-score is on record?
Answer: 0.443

Question: For `COc1ccc(C(O)C2C=CC3C(=O)N(C)C(=O)C3N2N2CCCCC2)cc1OCc1ccccc1` (stereo unspecified), which composite z-score is on record?
Answer: 0.49

Question: For `CC1=C([C@H](O)CCc2ccccc2)[C@H](CO)[C@@H]2C(=O)N(Cc3ccccc3)C(=O)[C@@H]2C1`, which composite z-score is on record?
Answer: 0.216

Question: For `C=C[C@H](OC)[C@@H](OC(=O)Nc1ccc(SC)cc1)c1ccc(OC)c(O)c1`, which composite z-score is on record?
Answer: -0.748

Question: Which composite z-score does the source give for `CC(C)(C)OC(=O)CC[C@@]1(C(=O)NCc2ccccc2)N=C(c2ccc(OCCCO)cc2)O[C@@H]1c1ccccc1` here?
Answer: 0.0922

Question: Which composite z-score does the source give for `O=C1c2ccccc2[C@](Cc2ccccc2I)(C(=O)NCC(F)(F)F)[C@H](c2ccc(CO)cc2)N1Cc1ccccc1C(F)(F)F` here?
Answer: 0.22

Question: Which composite z-score does the source give for `C=CCC(OC(C)=O)[C@@H]1[C@@H](N(Cc2cccc3ccccc23)C(=O)Cc2ccc(F)cc2)c2cc(OCCCO)ccc2N1C(=O)Cc1ccc2ccccc2c1` (stereo partly specified) here?
Answer: -0.169

Question: For `C=CCN1C(=O)[C@@]2(Cc3ccccc3)N=C(c3ccc(OCCCO)cc3)O[C@H]2c2ccccc21`, which composite z-score is on record?
Answer: 0.0096

Question: For `Cc1ccc(N2C(=O)c3ccccc3[C@@H](C(=O)NCc3ccccc3)[C@@H]2c2ccc(CO)cc2)nc1`, which composite z-score is on record?
Answer: -0.741

Question: Which composite z-score does the source give for `CO[C@H]1COC(=O)[C@H](C)COC(=O)[C@H](Cc2ccccc2)NC(=O)CC=C[C@H]1C` here?
Answer: -0.106

Question: Which composite z-score does the source give for `CN(C)CCCC[C@@H]1NC(=O)[C@@H]2C[C@H](C(=O)NCCCCCNC(=O)CS)[C@H](c3ccc(O)cc3)N2C1=O` here?
Answer: 0.429

Question: For `O=C1O[C@H](c2ccccc2)[C@H](c2ccccc2)N2[C@H]1[C@@H](C(=O)NC[C@H](O)c1ccccc1)[C@]1(C(=O)Nc3ccc(C#CC4=CCCCC4)cc31)[C@H]2c1ccc(OCCO)cc1`, which composite z-score is on record?
Answer: 0.423
